# In PubChem BioAssay (NCI):
# This is part of a sample that, as a whole, favours compounds with a hit. Of some 83,000 tested, about 20% had one in any assay.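 Plates (96-well) were seeded with cells, treated with compound at one concentration, and incubated for 48 hours before percent growth was determined.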 A number with no mark means an inactive call. Active and inactive are the calls of the source. How the source made its calls: active means growth percent below 10; inactive means the rest.
# Columns and labels:
# Assay in all cases: NCI-60 one-dose screen, 48 h (100 = growth as untreated, 0 = no growth, -100 = all killed)
# Details in all cases: 10 µM
# HCT-15 colon = tested on: HCT-15 colon
# HT29 colon = tested on: HT29 colon
# SNB-75 CNS = tested on: SNB-75 CNS
# SNB-19 CNS = tested on: SNB-19 CNS
# U251 CNS = tested on: U251 CNS
# PC-3 prostate = tested on: PC-3 prostate
# SK-MEL-5 melanoma = tested on: SK-MEL-5 melanoma
# UACC-62 melanoma = tested on: UACC-62 melanoma
# LOX IMVI melanoma = tested on: LOX IMVI melanoma
# SK-MEL-28 melanoma = tested on: SK-MEL-28 melanoma
# SK-MEL-2 melanoma = tested on: SK-MEL-2 melanoma
# SN12C renal = tested on: SN12C renal
# UO-31 renal = tested on: UO-31 renal
# ACHN renal = tested on: ACHN renal
# CAKI-1 renal = tested on: CAKI-1 renal
# A498 renal = tested on: A498 renal
# CCRF-CEM leukemia = tested on: CCRF-CEM leukemia
# MOLT-4 leukemia = tested on: MOLT-4 leukemia
# TK-10 renal = tested on: TK-10 renal
SMILES,growth (HCT-15 colon) [%],growth (HT29 colon) [%],growth (SNB-75 CNS),growth (SNB-19 CNS) [%],growth (U251 CNS) [%],growth (PC-3 prostate) [%],growth (SK-MEL-5 melanoma) [%],growth (UACC-62 melanoma) [%],growth (LOX IMVI melanoma) [%],growth (SK-MEL-28 melanoma) [%],growth (SK-MEL-2 melanoma),growth (SN12C renal) [%],growth (UO-31 renal),growth (ACHN renal) [%],growth (CAKI-1 renal) [%],growth (A498 renal) [%],growth (CCRF-CEM leukemia) [%],growth (MOLT-4 leukemia),growth (TK-10 renal) [%]
CC(=O)Nc1nc(C)c(C(=O)N/N=C/c2cccn2C)s1,106,101,109%,117,103,94.9,98.4,87.7,98.4,105,43.6%,94.5,93.7%,107,111,89.6,98.8,100%,–
CCOC(=O)c1sc(Nc2ncccn2)nc1-c1ccccn1,50.8,99.6,108%,91.5,73.2,86.3,83.2,97.6,79.9,94.7,60.4%,92,62.4%,88.4,57.2,90.2,46.2,73.1%,–
COc1cc(-c2c(C#N)c(N)n3c(nc4ccccc43)c2C#N)cc(Br)c1OC,63.9,32.1,-8.28% (active),57.4,25.3,37.2,35.8,55.2,52.9,57.5,76.7%,40.1,17.5%,50.1,69.1,67.1,–,43.3%,11.1
COc1cc(C2CC(=O)Nc3c2c(C)nn3-c2nc3ccccc3[nH]2)cc(OC)c1O (configuration not stated),40.3,57.9,6.05% (active),44.1,53.3,68.1,60.8,67.2,55.1,13.2,-7.45% (active),81.2,8.39% (active),31.1,78.9,22.5,–,-36% (active),–
Cc1ccc(-c2cc(-c3cccc(Nc4ccnc5cc(Cl)ccc45)c3)nc3nc(N)[nH]c(=O)c23)cc1,99.4,97.5,76.9%,84.8,88.5,95.8,99,97.7,92.8,110,87.6%,96.6,78.1%,105,94.8,109,56.1,81.8%,–
O=C(OCc1ncc(-c2ccc(C(F)(F)F)cc2)c(NC2CCCCCC2)n1)c1c(F)c(F)c(F)c(F)c1F,89.3,43.1,76.1%,73.8,46.8,28.6,36.4,36.6,57.5,47.4,54.6%,54.1,28.3%,27.8,89.6,102,15.7,79.1%,–
